# “And” between values parts separate entries of the source, which are not always exact repeats. Equal values may be shown once. Where a name gives a salt, the structure may show the parent alone.
# Key:
# Assay in all cases: cell viability relative to vehicle control; higher = less cytotoxic
# Conditions in all cases: 10 µM
# K562 = tested on: K562
# Method in brief: (§1)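 Four leukaemia lines, as CRISPR-edited mutant clones and isogenic wild-type clones, were tested against Selleck bioactive, kinase and epigenetic probe libraries after removal of identity-inconsistent compounds. Cells were exposed to a single 10 µM dose for 48 h, and CellTiter-Glo luminescence was then read. Viability was calculated relative to the on-plate vehicle control.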
# MARIMO = tested on: MARIMO
# Method in brief: as §1
# MOLM14 = tested on: MOLM14
# Method in brief: as §1
# OCI-AML2 = tested on: OCI-AML2
# Method in brief: as §1
Compound,cell viability (K562; SRSF2 genotype: SRSF2 P95H/wt),cell viability (K562; SRSF2 genotype: SRSF2 wt/wt),cell viability (MARIMO; SRSF2 genotype: SRSF2 P95H/wt),cell viability (MARIMO; SRSF2 genotype: SRSF2 wt/wt),cell viability (MOLM14; SRSF2 genotype: SRSF2 P95H/wt),cell viability (MOLM14; SRSF2 genotype: SRSF2 wt/wt),cell viability (OCI-AML2; SRSF2 genotype: P95H/wt),cell viability (OCI-AML2; SRSF2 genotype: wt/wt)
CC(C)(C)NC(=O)[C@H]1CC[C@H]2[C@@H]3CC[C@H]4NC(=O)C=C[C@]4(C)[C@H]3CC[C@]12C [Finasteride],103% and 99%,97.5%,94.3%,105%,101%,102%,99.7%,106%
CCCc1nn(C)c2c(=O)[nH]c(-c3cc(S(=O)(=O)N4CCN(C)CC4)ccc3OCC)nc12 [Sildenafil citrate],100% and 106%,103%,106%,108%,108%,111%,118%,109%
COc1ccc2cc(C(=O)O)ccc2c1 [6-Methoxy-2-naphthoic acid],108% and 98.7%,94.2%,92%,99.7%,88.6%,93.8%,89.4%,92.4%
CCC1(c2c[nH]cn2)Cc2ccccc2C1 [Atipamezole],82.9% and 78.3%,81.6%,83.2%,85.9%,78.9%,88.9%,90%,89.7%
O=C(O)CCCc1c[nH]c2ccccc12 [3-Indolebutyric acid (IBA)],108% and 96.9%,96.9%,100%,107%,93.2%,101%,97.2%,106%
CCc1cnn2c(NCc3ccc[n+]([O-])c3)cc(N3CCCC[C@H]3CCO)nc12,8.67% and 18.9%,13.1%,10.8%,4.43%,2.65%,0.52%,5.12%,17.9%
CC(=O)OCC=Cc1ccccc1 [Cinnamyl acetate],98.4% and 95.9%,104%,99.4%,95.9%,101%,102%,101%,111%
COc1cc2ncnc(Sc3nnc(C)s3)c2cc1OC,52.4% and 59.1%,73.6%,42%,42.1%,5.68%,3.57%,3.76%,16.7%
CC(C)CCCC(C)CCCC(C)CCCCC(C)CCCC(C)CCCC(C)C (configuration not stated) [Squalane],109% and 97%,108%,105%,106%,103%,108%,103%,100%
